Tests used:
[1] = system: Vero E6 infected with SARS-CoV-2; experiment: morphology score (similarity to uninfected cells); higher = more like uninfected cells; details: 24 h
[2] = system: Vero E6 infected with SARS-CoV-2; experiment: SARS-CoV-2 infection rate relative to infected DMSO; higher = more infection, active = 60 or less; details: 24 h

Row | Structure (SMILES) | morphology score [1] | SARS-CoV-2 infection rate [2]
1 | Cc1sc2c(c1C)C(c1ccc(Cl)cc1)=N[C@@H](CC(=O)Nc1ccc(OCCOCCOCCOCCNc3cccc4c3C(=O)N(C3CCC(=O)NC3=O)C4=O)cc1)c1nnc(C)n1-2 (some centres undefined) (10 µM) | -0.0682 | 100% (inactive)
2 | CC(C)(C)NCc1cc(Nc2ccnc3cc(Cl)ccc23)c2c(c1O)CCCC2 [naphthoquine-phosphate] (10 µM) | 0.103 | 109% (inactive)
3 | COc1cccc2cc(-c3nc([C@H]4CC[C@H](C(=O)O)CC4)n4ncnc(N)c34)[nH]c12 (0.833333 µM) | 0.174 | 112% (inactive)
4 | COC(=O)c1c(C)[nH]c(C)c1C(=O)c1ccccc1Cc1ccccc1 (10 µM) | -0.254 | 118% (inactive)
5 | Oc1cc(O)c(Cl)cn1 [gimeracil] (10 µM) | 0.103 | 107% (inactive)
6 | CO[C@H]1CC[C@H](N(c2cc(C3=CCCCC3)sc2C(=O)O)C(=O)[C@H]2CC[C@H](C)CC2)CC1 (10 µM) | 0.155 | 83% (inactive)
7 | COc1ccc(NC(=O)c2ccc(C(=N)N(C)C)cc2)c(C(=O)Nc2ccc(Cl)cn2)c1 [betrixaban] (10 µM) | 0.0893 | 91% (inactive)
8 | Cn1cc(-c2cnn3c(N)c(Br)c([C@@H]4CCCNC4)nc23)cn1 (10 µM) | 0.535 | 82% (inactive)
9 | OC[C@H]1O[C@H](O[C@]2(CCl)O[C@H](CCl)[C@@H](O)[C@@H]2O)[C@H](O)[C@@H](O)[C@H]1Cl [sucralose] (10 µM) | 0.0888 | 97% (inactive)
10 | CCCN1CCC[C@@H]2Cc3n[nH]cc3C[C@H]21 [quinpirol-(-)] (10 µM) | 0.203 | 92.5% (inactive)
11 | C[C@]12CCC(=O)C=C1CC[C@@H]1[C@@H]2CC[C@@]2(C)[C@H]1CC[C@]2(O)C(=O)CO [cortodoxone] (10 µM) | 0.0341 | 98% (inactive)
12 | Nc1ncnc2c1ncn2CCOCP(=O)(O)O [adefovir] (10 µM) | -0.0616 | 110% (inactive)
13 | Cc1ccc(S(=O)(=O)/C=C/C#N)cc1 (0.833333 µM) | 0.173 | 112% (inactive)
14 | CN(C[C@@H]1COCCO1)S(=O)(=O)Nc1ccc2ccc3ncc(-c4cnn(C)c4)cc3c(=O)c2c1 (0.833333 µM) | 0.0936 | 111% (inactive)
15 | Cc1ccc2c(c1)c1c(n2CCc2ccc(C)nc2)CCN(C)C1 [latrepirdine] (10 µM) | 0.241 | 96.5% (inactive)
16 | C#Cc1cccc2c1c(C(=O)c1ccc(Cn3c(C)nc4cnccc43)c(F)c1)cn2C(=O)N(C)C (10 µM) | 0.159 | 106% (inactive)
17 | Cc1nnc2ccc(-c3cccc(C(F)(F)F)c3)nn12 (10 µM) | -0.183 | 104% (inactive)
18 | C[C@H](Cc1ccc2c(c1)OC(C(=O)O)(C(=O)O)O2)NC[C@H](O)c1cccc(Cl)c1 (10 µM) | 0.159 | 93.5% (inactive)
19 | CC(C)CCC[C@@H](C)[C@H]1CC[C@H]2[C@@H]3CCC4=CC(=NO)CC[C@]4(C)[C@H]3CC[C@]12C [olesoxime] (10 µM) | -0.0917 | 106% (inactive)
20 | CC(C)=CCC[C@](C)(O[C@@H]1O[C@H](CO)[C@@H](O)[C@H](O)[C@H]1O)[C@H]1CC[C@]2(C)[C@@H]1[C@H](O)C[C@@H]1[C@@]3(C)CC[C@H](O)C(C)(C)[C@@H]3CC[C@]12C [ginsenoside-C-K] (10 µM) | 0.0257 | 118% (inactive)
21 | C=C1CCN([C@H](C)[C@](O)(Cn2cncn2)c2ccc(F)cc2F)CC1 [efinaconazole] (10 µM) | 0.162 | 92% (inactive)
22 | O=C(Nc1cccc2c(=O)cc(-c3nnn[nH]3)oc12)c1ccc(OCCCCc2ccccc2)cc1 [pranlukast] (10 µM) | 0.0454 | 111% (inactive)
